Reference: the supplement of paper PMC6555819

Experiments:
Experiment in all cases: PBM binding z-score (relative to random genomic background probes); higher = stronger binding; sequences stand for … in GC…GCGATTGACAGCGTAGAATGAAGG
[1] = test system: PPARg:RXRa DBDmut IVT, anti-RXR (DBD mutation: RXRa K156A/R161A, NR concentration 270 nM, RXRa partner concentration 90 nM)
Method in brief: (§1)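 Ligand-free nuclear receptor dimers were applied to custom Agilent 4×180K protein-binding microarrays whose double-stranded probes carried direct-repeat seeds, single-nucleotide variants, half-site ablations and random human genomic background sequences in 34-nt variable regions. Incubation lasted 1 h. Binding z-scores were computed against the random background probes from regression-normalized fluorescence.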

[2] = test system: PPARg:RXRa IVT, anti-PPARg (NR concentration 270 nM, RXRa partner concentration 90 nM)
Method in brief: as §1

[3] = test system: PPARg DBDmut:RXRa IVT, anti-PPARg (DBD mutation: PPARg1 K132A/R137A, NR concentration 270 nM, RXRa partner concentration 90 nM)
Method in brief: as §1

[4] = test system: PPARg DBDmut IVT, anti-PPARg (DBD mutation: PPARg1 K132A/R137A, NR concentration 270 nM)
Method in brief: as §1

[5] = test system: PPARg homodimer (NR concentration 180 nM)
Method in brief: as §1

[6] = test system: PXR:RXRa (NR concentration 270 nM, RXRa partner concentration 90 nM)
Method in brief: as §1

[7] = test system: PXR homodimer (NR concentration 270 nM)
Method in brief: as §1

[8] = test system: RARa:RXR (NR concentration 270 nM, RXRa partner concentration 90 nM)
Method in brief: as §1

[9] = test system: RARa homodimer (NR concentration 270 nM)
Method in brief: as §1

[10] = test system: RARb:RXRa (NR concentration 270 nM, RXRa partner concentration 90 nM)
Method in brief: as §1

[11] = test system: RARb homodimer (NR concentration 270 nM)
Method in brief: as §1

[12] = test system: RARg:RXRa (NR concentration 270 nM, RXRa partner concentration 90 nM)
Method in brief: as §1

[13] = test system: RARg homodimer (NR concentration 270 nM)
Method in brief: as §1

[14] = test system: RXRa DBDmut IVT, anti-RXR (DBD mutation: RXRa K156A/R161A, NR concentration 90 nM)
Method in brief: as §1

[15] = test system: RXRa homodimer (NR concentration 180 nM)
Method in brief: as §1

[16] = test system: THRa:RXRa (NR concentration 90 nM, RXRa partner concentration 90 nM)
Method in brief: as §1

[17] = test system: THRa homodimer (NR concentration 90 nM)
Method in brief: as §1

[18] = test system: VDR homodimer (NR concentration 270 nM)
Method in brief: as §1

Sequence | PBM binding z-score [1] | PBM binding z-score [2] | PBM binding z-score [3] | PBM binding z-score [4] | PBM binding z-score [5] | PBM binding z-score [6] | PBM binding z-score [7] | PBM binding z-score [8] | PBM binding z-score [9] | PBM binding z-score [10] | PBM binding z-score [11] | PBM binding z-score [12] | PBM binding z-score [13] | PBM binding z-score [14] | PBM binding z-score [15] | PBM binding z-score [16] | PBM binding z-score [17] | PBM binding z-score [18]
GCGATTAGTTGAAAGGGCAACCGAATGATTCTCG | 0.242 | 0.29 | -0.291 | -0.4 | 0.619 | 0.575 | 0.0647 | 1.43 | -0.197 | 1.87 | 1.82 | 1.14 | 1 | 0.582 | 1.27 | 0.405 | -0.273 | 0.184
CCTCAAAGTTCAAGGTAACGTAACAGAAAGCAGC | 0.797 | 0.928 | 0.66 | 0.159 | 3.58 | 4.18 | 2.53 | 3.49 | 2.16 | 5.26 | 4.13 | 5.48 | 6.39 | 4.29 | 4.44 | 3.32 | 1.79 | 3.65
TCTTGTAGTTCAATAGAGGTTAAGAAAGTGCGCT | 1.53 | 0.937 | 0.563 | 1.1 | 1.14 | 4.2 | 1.73 | 2.4 | 0.814 | 2.22 | 2.27 | 2 | 2 | 2.27 | 2.15 | 3.61 | 0.104 | 1.59
ACTAGCAGGCCAAGGGTAACTCAAGATTAGTCCG | 0.865 | 1.67 | -0.794 | -0.439 | 0.663 | -0.287 | -0.127 | 0.0162 | -0.543 | 0.971 | 0.76 | 0.469 | 0.734 | -0.0114 | 0.59 | 0.54 | -0.321 | -0.349
TAGCCTAGGTCATGGGCCAGTATACCACGCGAAC | 1.08 | 2.99 | 0.0326 | -0.324 | 1.77 | 1.62 | -0.133 | 2.54 | -0.386 | 3.7 | 2.71 | 4.27 | 4.78 | 0.316 | 3.57 | 2.93 | 1.3 | 0.506
GCGACTAGGGCAAAGCAGGTTACCATAAGGTTGG | 4.76 | 4.23 | -0.472 | -0.903 | 0.0824 | 0.293 | -0.481 | 0.775 | -1.2 | 1.1 | 0.924 | 0.573 | 1.01 | -0.427 | 0.44 | 2.98 | 0.052 | -0.405
TCATATAGGTAATACAGGTGATAGTCGGCATCTA | 4.04 | 3.01 | 1.19 | 2.05 | 1.08 | 0.592 | 0.285 | 0.723 | 1.73 | 0.484 | 0.0336 | 0.618 | 0.526 | 1.57 | 0.945 | 0.371 | 0.0861 | -0.0181
GCTTATAGATCAAGGTTAAGAAAGACTAAGCTAA | 0.775 | 0.678 | 0.643 | 0.713 | 0.58 | 0.457 | -0.0715 | 0.879 | 0.134 | 0.997 | 0.33 | 0.377 | 0.552 | 0.345 | 0.835 | 1.32 | 0.0443 | -0.265
GCTAGTTGGTCAGTAAAAGGTCACCCACCGGTCG | 0.689 | 2.81 | 0.204 | -0.0831 | 5.31 | 4.84 | 1.27 | 5.99 | 3.9 | 4.28 | 5.12 | 5.56 | 4.94 | -0.12 | 5.13 | 3.42 | 1.89 | 1.26
GATACAGGGTCAGCTAGAGGCCAGAATATGGAAA | 0.991 | 2.56 | -0.253 | -0.217 | 2.63 | 3.24 | 0.115 | 4.04 | 0.657 | 4.02 | 3.01 | 6.5 | 4.78 | 1.32 | 4.12 | 3.04 | 0.498 | 1
CTCGATAGGTCGGTTGAGGTGAGTATACGGATAA | -0.342 | 0.362 | 0.83 | 0.287 | 0.144 | 1.21 | 0.123 | 1.11 | -0.0628 | 1.17 | 1.02 | 0.724 | 1.15 | -0.0462 | 0.554 | 4.73 | 1.19 | 0.0696
AGAATGAGGTTACCACAGATCAGGGAAACGCTTG | 3.9 | 3.38 | 1.25 | 0.385 | 1.11 | 1.05 | 0.472 | 1.98 | 0.262 | 1.99 | 0.855 | 2 | 1.62 | 1.24 | 2.61 | 2.93 | 0.878 | 0.395
CTACCAAGGTGAACAGGGTCGTTGATTACTATTC | 1.92 | 2.88 | 0.525 | 0.178 | 0.785 | 1.89 | 0.796 | 2.11 | 0.321 | 1.75 | 1.71 | 1.51 | 1.17 | 1.08 | 1.87 | 2.87 | 1.68 | 1.92
CAAACTAGGTCACAGAGGTCAAAGTACGTGCGTA | 8.25 | 9.23 | 3.28 | 3.36 | 6.01 | 7.09 | 11.9 | 7.54 | 2.98 | 5.38 | 5.51 | 7.48 | 7.65 | 3.46 | 7.8 | 4.75 | 2.64 | 6.77
